Laboratory results: PubChem BioAssay (NCATS)
Where “and” joins values, the source holds several entries; their conditions need not be identical. Equal values may be shown once. Inconclusive results are not listed. A call without a number means that no potency is given here. Calls of active or inactive are those of the source. Unless noted, the call rests on the fitted dose curve.

Legend:
[1] = qHTS for Inhibitors of the Functional Ribonucleoprotein Complex (vRNP) of Lassa (LASV) Arenavirus: LASV Primary Screen - GLuc reporter signal (AID 1347082; calls by dose curve; tested in HEK293 reporter line; further: nearly all actives have a fitted effect of over 60% in size)
[2] = qHTS for Inhibitors of the Functional Ribonucleoprotein Complex (vRNP) of Lassa (LASV) Arenavirus: Viability assay - alamar blue signal for LASV Primary Screen (AID 1347083; calls by dose curve; tested in HEK293 reporter line; further: nearly all actives have a fitted effect of over 80% in size)
[3] = qHTS for Inhibitors of the Functional Ribonucleoprotein Complex (vRNP) of Lymphocytic Choriomeningitis Arenaviruses (LCMV): Viability assay - alamar blue signal for LCMV Primary Screen (AID 1347085; calls by dose curve; tested in HEK293 reporter line; further: nearly all actives have a fitted effect of over 80% in size)
[4] = target: Nucleoprotein (Lymphocytic choriomeningitis virus (strain Armstrong)) (UniProt P09992); test: qHTS for Inhibitors of the Functional Ribonucleoprotein Complex (vRNP) of Lymphocytic Choriomeningitis Arenaviruses (LCMV): LCMV Primary Screen - GLuc reporter signal (AID 1347086); further: nearly all actives have a fitted effect of over 70% in size
Nucleoprotein (Lymphocytic choriomeningitis virus (strain Armstrong)), sequence (P09992 whole entry, looked up): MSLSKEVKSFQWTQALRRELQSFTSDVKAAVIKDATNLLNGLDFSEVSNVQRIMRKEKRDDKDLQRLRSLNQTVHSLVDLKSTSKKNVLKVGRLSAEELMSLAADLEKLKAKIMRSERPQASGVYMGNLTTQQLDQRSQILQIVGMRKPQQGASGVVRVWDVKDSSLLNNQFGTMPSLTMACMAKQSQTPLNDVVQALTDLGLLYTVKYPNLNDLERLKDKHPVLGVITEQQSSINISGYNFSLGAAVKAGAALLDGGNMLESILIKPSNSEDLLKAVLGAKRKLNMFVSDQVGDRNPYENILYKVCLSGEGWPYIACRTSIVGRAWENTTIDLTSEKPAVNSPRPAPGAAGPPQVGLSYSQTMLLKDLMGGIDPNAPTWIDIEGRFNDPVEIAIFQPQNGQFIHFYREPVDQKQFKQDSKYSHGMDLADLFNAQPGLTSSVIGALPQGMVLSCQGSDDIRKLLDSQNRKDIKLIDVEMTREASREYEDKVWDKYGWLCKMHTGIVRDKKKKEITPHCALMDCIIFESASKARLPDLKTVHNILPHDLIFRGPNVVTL
Potency means the concentration at half of the fitted maximal effect.

Compound	Potency [1]	Potency [2]	Potency [3]	Potency [4]
CN(C)[C@@H]1C(=O)C(C(N)=O)=C(O)[C@@]2(O)C(=O)C3=C(O)c4c(O)ccc(Cl)c4[C@@H](O)[C@H]3C[C@@H]12	inactive	inactive	inactive	inactive
COc1ccc2nc(S(=O)Cc3ncc(C)c(OC)c3C)[nH]c2c1 (stereo not given)	inactive	inactive	inactive	inactive
Cc1ccsc1C(=CCCN1CCC[C@@H](C(=O)O)C1)c1sccc1C	inactive	inactive	inactive	inactive
COC(=O)[C@H]1[C@H]2C[C@@H]3c4[nH]c5cc(OC)ccc5c4CCN3C[C@H]2C[C@@H](OC(=O)c2cc(OC)c(OC)c(OC)c2)[C@@H]1OC	inactive	inactive	inactive	inactive
CCCN(CCC)CCc1cccc2c1CC(=O)N2	inactive	inactive	inactive	inactive
CC[N+](C)(C)c1cccc(O)c1	inactive	inactive	inactive	inactive
CC(CN(C)C)CN1c2ccccc2CCc2ccccc21 (stereo not given)	inactive	inactive	inactive	inactive
O=C(O)COCCN1CCN(C(c2ccccc2)c2ccc(Cl)cc2)CC1 (stereo not given)	inactive	inactive	inactive	inactive
CC(C)(C)NC(=O)[C@@H]1CN(Cc2cccnc2)CCN1C[C@@H](O)C[C@@H](Cc1ccccc1)C(=O)N[C@H]1c2ccccc2C[C@H]1O	inactive	inactive	inactive	inactive
CC(C)(C#N)c1cc(Cn2cncn2)cc(C(C)(C)C#N)c1	inactive	inactive	inactive	inactive
CN(N=O)C(=O)N[C@@H]1[C@@H](O)[C@H](O)[C@@H](CO)O[C@@H]1O	inactive	inactive	inactive	inactive
CC1=NS(=O)(=O)c2cc(Cl)ccc2N1	inactive	inactive	inactive	inactive
Cc1ccc(-c2cc(C(F)(F)F)nn2-c2ccc(S(N)(=O)=O)cc2)cc1	inactive	inactive	inactive	inactive
CCn1cc(C(=O)O)c(=O)c2ccc(C)nc21	inactive	inactive	inactive	inactive
CCCNC(=O)NS(=O)(=O)c1ccc(Cl)cc1	inactive	inactive	inactive	inactive
CCCN[C@H]1CCc2nc(N)sc2C1	inactive	inactive	inactive	inactive
C[C@@H](O)[C@H]1C(=O)N2C(C(=O)O)=C(S[C@@H]3CN[C@H](C(=O)N(C)C)C3)[C@H](C)[C@H]12	inactive	inactive	inactive	inactive
NCCCC(O)(P(=O)(O)O)P(=O)(O)O	inactive	inactive	inactive	inactive
CC(C)NCC(O)COc1cccc2[nH]ccc12 (stereo not given)	inactive	inactive	inactive	inactive
CC[C@@]1(O)C(=O)OCc2c1cc1n(c2=O)Cc2cc3c(CN(C)C)c(O)ccc3nc2-1	8.63 µM (active)	2.82 µM (active) and 1.09 µM (active)	1.72 µM (active)	2.82 µM (active) and 3.06 µM (active)

Compound	Potency [1]	Potency [2]	Potency [3]	Potency [4]
CCN1CCN(C(=O)N[C@@H](C(=O)N[C@@H]2C(=O)N3C(C(=O)O)=C(CSc4nnnn4C)CS[C@H]23)c2ccc(O)cc2)C(=O)C1=O	inactive	inactive	inactive	inactive
CCCCc1ncc(/C=C(\Cc2cccs2)C(=O)O)n1Cc1ccc(C(=O)O)cc1	inactive	inactive	inactive	inactive
Cc1ncc([N+](=O)[O-])n1CCO	inactive	inactive	inactive	inactive
CC/C=C(\C(=O)N[C@@H]1C(=O)N2C(C(=O)OCOC(=O)C(C)(C)C)=C(COC(N)=O)CS[C@H]12)c1csc(N)n1	inactive	inactive	inactive	inactive
CCOC(=O)Nc1ccc2c(c1)N(C(=O)CCN1CCOCC1)c1ccccc1S2	inactive	inactive	inactive	inactive
O=c1c(O)c(-c2ccc(O)c(O)c2)oc2cc(O)cc(O)c12	inactive	inactive	inactive	inactive
O[C@@H](CNC[C@H](O)[C@H]1CCc2cc(F)ccc2O1)[C@@H]1CCc2cc(F)ccc2O1	inactive	inactive	inactive	inactive
Cc1cnc(C(=O)NCCc2ccc(S(=O)(=O)NC(=O)NC3CCCCC3)cc2)cn1	inactive	inactive	inactive	inactive
OC(CCN1CCCC1)(c1ccccc1)C1CCCCC1 (stereo not given)	inactive	inactive	inactive	inactive
OC(Cn1cncn1)(Cn1cncn1)c1ccc(F)cc1F	inactive	inactive	inactive	inactive
COc1ccc(OC)c(C(O)CNC(=O)CN)c1 (stereo not given)	inactive	inactive	inactive	inactive
CCOC(=O)[C@H](CCc1ccccc1)N[C@@H](C)C(=O)N1Cc2cc(OC)c(OC)cc2C[C@H]1C(=O)O	inactive	inactive	inactive	inactive
CCOC(=O)[C@H](CCc1ccccc1)N[C@@H](C)C(=O)N1[C@H](C(=O)O)C[C@@H]2CCC[C@@H]21	inactive	inactive	inactive	inactive
Cc1cn([C@H]2C[C@H](N=[N+]=[N-])[C@@H](CO)O2)c(=O)[nH]c1=O	inactive	inactive	inactive	inactive
CC(=O)Oc1ccccc1C(=O)Nc1ncc([N+](=O)[O-])s1	inactive	inactive	inactive	inactive
C[C@](N)(Cc1ccc(O)c(O)c1)C(=O)O	inactive	inactive	inactive	inactive
CC(COc1ccccc1)N(CCCl)Cc1ccccc1 (stereo not given)	inactive	inactive	inactive	inactive
NC(=O)c1cn(Cc2c(F)cccc2F)nn1	inactive	inactive	inactive	inactive
NC(=Nc1ccccc1)Nc1ccccc1	inactive	inactive	inactive	inactive
CCCN(CCc1cccs1)[C@H]1CCc2c(O)cccc2C1	inactive	inactive	inactive	inactive

Compound	Potency [1]	Potency [2]	Potency [3]	Potency [4]
CCN(CC)CCOC(=O)C1(C2CCCCC2)CCCCC1	inactive	inactive	inactive	inactive
CNCC[C@@H](Oc1ccccc1C)c1ccccc1	inactive	inactive	inactive	inactive
C=C(c1ccc(C(=O)O)cc1)c1cc2c(cc1C)C(C)(C)CCC2(C)C	inactive	inactive	inactive	inactive
CCCCCOC(=O)Nc1nc(=O)n([C@@H]2O[C@H](C)[C@@H](O)[C@H]2O)cc1F	inactive	inactive	inactive	inactive
C=C(CC)C(=O)c1ccc(OCC(=O)O)c(Cl)c1Cl	inactive	inactive	inactive	inactive
CN(CCOc1ccc(CC2SC(=O)NC2=O)cc1)c1ccccn1 (stereo not given)	inactive	inactive	inactive	inactive
Oc1cn2c(n1)Nc1ccc(Cl)c(Cl)c1C2	inactive	inactive	inactive	inactive
COc1ccccc1OCC(O)CN1CCN(CC(=O)Nc2c(C)cccc2C)CC1 (stereo not given)	inactive	inactive	inactive	inactive
Cc1cn[nH]c1	inactive	inactive	inactive	inactive
CC1(C)S[C@@H]2[C@H](NC(=O)C(C(=O)O)c3ccccc3)C(=O)N2[C@H]1C(=O)O (stereo not given in full)	inactive	inactive	inactive	inactive
NCCC(O)(P(=O)(O)O)P(=O)(O)O	inactive	inactive	inactive	inactive
Cc1cc2c(s1)Nc1ccccc1N=C2N1CCN(C)CC1	inactive	inactive	inactive	inactive
CNCCCN1c2ccccc2CCc2ccccc21	inactive	inactive	inactive	inactive
CC(C)(C(=O)O)c1ccc(C(O)CCCN2CCC(C(O)(c3ccccc3)c3ccccc3)CC2)cc1 (stereo not given)	inactive	inactive	inactive	inactive
CC1(C)S[C@@H]2[C@H](NC(=O)Cc3ccccc3)C(=O)N2[C@H]1C(=O)O (tested in a mixture with another compound)	inactive	inactive	inactive	inactive
O=C(O)c1cn(C2CC2)c2cc(N3CCNCC3)c(F)cc2c1=O	inactive	inactive	inactive	inactive
COc1cc(NC(C)CCCN)c2ncccc2c1 (stereo not given)	inactive	inactive	inactive	inactive
N[C@@H](C(=O)N[C@@H]1C(=O)N2C(C(=O)O)=C(Cl)CS[C@H]12)c1ccccc1	inactive	inactive	inactive	inactive
C[C@@H](NCCCc1cccc(C(F)(F)F)c1)c1cccc2ccccc12	inactive	inactive	inactive	inactive
Cc1ccc(-n2[nH]c(C)c(N=Nc3cccc(-c4cccc(C(=O)O)c4)c3O)c2=O)cc1C	inactive	inactive	inactive	inactive
